Consider 102 molecules from PubChem BioAssay AID1851 (National Center for Advancing Translational Sciences (NCATS), 2009).

Hit rate of the full screen: of about 16,000 compounds, about 4,000 (25%) were called active. Roughly 26% stayed inconclusive and do not appear here. The list is a sample of the results. A number with no mark means an inactive call. Calls come from the whole dose curve; as a rule, active = well fitted curve in the direction sought with a large enough effect; inconclusive = small, poorly fitted or top-dose-only effect, or effect the other way; inactive = no such curve, though single readings can be large or run the other way.
% is set by controls: 0 for no effect and ±100 for the full control effect.

This assay deals with Cytochrome P450 2C9 (Homo sapiens) (UniProt P11712). Put plainly: Cytochrome panel assay with activity outcomes. The conditions noted are these: recombinant CYP, pro-luciferin dealkylation, luminescence, p450-cyp2c9; series mostly up to 57.1 µM; activity, negative = inhibition: at the top concentration.
Sequence of Cytochrome P450 2C9 (Homo sapiens) (P11712 whole entry, looked up): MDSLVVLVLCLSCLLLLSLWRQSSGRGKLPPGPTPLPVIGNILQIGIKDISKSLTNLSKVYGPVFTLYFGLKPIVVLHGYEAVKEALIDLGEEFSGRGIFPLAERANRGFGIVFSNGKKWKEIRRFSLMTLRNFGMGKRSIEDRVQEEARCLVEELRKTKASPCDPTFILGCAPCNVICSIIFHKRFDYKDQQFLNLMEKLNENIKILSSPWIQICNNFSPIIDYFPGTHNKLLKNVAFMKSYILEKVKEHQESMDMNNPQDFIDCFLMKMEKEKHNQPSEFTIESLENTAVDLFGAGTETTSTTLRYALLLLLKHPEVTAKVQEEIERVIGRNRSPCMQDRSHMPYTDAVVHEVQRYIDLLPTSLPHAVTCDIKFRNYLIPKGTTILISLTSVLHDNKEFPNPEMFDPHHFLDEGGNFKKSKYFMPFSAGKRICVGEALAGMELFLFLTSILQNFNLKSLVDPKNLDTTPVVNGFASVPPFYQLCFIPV
`CCCn1c(C)nc2c(c1=O)c1nc3ccccc3nc1n2CCC1=CCCCC1`: the AC50 (commonly the concentration giving half of the maximal activity seen) was 5.62 µM (active).
In the case of `N=C(N)SCCSC(=N)N`, the activity, negative = inhibition is -1.93% [at 11.4 µM].
Turning to `C=CCOC(=O)/C(=C\c1cccc2ccccc12)NC(=O)c1ccccc1`, the half-maximal activity concentration (AC50) was 1.41 µM (active).
For the molecule `N#Cc1c(N2CCCCC2)nc(N)c2c(N)nc3c(c12)CC(c1ccccc1)O3` (configuration not stated), the AC50 was 4.47 µM (active).
For the molecule `COc1ccccc1CN1CC[C@@]2(CCCN(C(=O)c3ccco3)C2)C1`, the “activity, negative = inhibition” value was 5.94%.
Turning to `CCOC(=O)N1CCN(S(=O)(=O)Cc2ccccc2)CC1`, the AC50 result was “inactive”.
For the molecule `Cc1cc(C)cc(Oc2coc3cc(OC(=O)c4cccs4)ccc3c2=O)c1`, the “activity, negative = inhibition” value was -21.4%.
As to `CCOC(=O)c1ccc(S(=O)(=O)Nc2ccc3cn[nH]c3c2)cc1`, the AC50 is 0.794 µM (active).
As for `COC(=O)Cn1cnc(=O)c(C#N)c1/C=C/N(C)C`, the “activity, negative = inhibition” value is -7.06%.
For the molecule `COc1ccc(OC)c(C(=O)CSc2nnc(Cc3cccs3)n2CCc2ccccc2)c1`, the AC50 is 1.58 µM (active).
In the case of `O=C(CSc1nnnn1-c1ccccc1)NCc1cccs1`, the “activity, negative = inhibition” value was 21.8%.
Regarding `Cc1cc(OC(=O)c2ccc(Cl)cc2Cl)nc(C)n1`, the half-maximal activity concentration (AC50) was 5.62 µM (active).
`O=C(O)CSc1sc(=S)sc1SCC(=O)O`: the “activity, negative = inhibition” value is -27.2%.
Turning to `Cc1ccccc1-c1cc(N(C)C)ncn1`, the activity, negative = inhibition was 9.36% [at 2.29 µM].
On the same count and under the same terms, next, `CC(C)(SCc1ccccc1)[C@H](N)C(=O)O`: -5.67% [at 11.4 µM]; `COc1ccccc1NC(=O)CCc1c(C)[nH]c(=O)c(C#N)c1C`: -3.94%.
On the same count and under the same terms, next, `C=CCOc1c2ccc(C(=O)NC3CCCc4ccccc43)cc2nn1C` (configuration not stated): -24.9%.
Same read-out and setting: to `Cc1cnc(CNc2nc(-c3ccccc3C)nc3ccccc23)cn1` belongs 18.8% [at 2.29 µM]; to `O=C(c1ccncc1)N1CCC2(CC1)CN(c1ccc(-c3ccccc3)cc1)C2`, -20.9%.
As for `O=C(c1ccncc1)N1CCC2(CC1)CN(c1ccccc1)C2`, the AC50 was 2.51 µM (active).
As to `O=C(c1ccco1)N1CCC2(CC1)CN(c1cccc(-c3ccccc3)c1)C2`, the “activity, negative = inhibition” value is -6.53%.
On the same count and under the same terms, to `COc1ccc(-n2c(=O)c(CCc3ccccc3)nc3cnc(N4CCN(C)CC4)nc32)cc1` belongs -23.4%; to `CCCN(CCC)CCCNC(=O)c1ccc2c(c1)N(CC)C(=O)c1ccccc1S2=O` (configuration not stated), -9.06%.
For `Cc1ccc(OCC(=O)Nn2cnc3ccccc32)cc1`, the “activity, negative = inhibition” value was -22.6%.
On the same count and under the same terms, to `O=C(O)c1ccccc1C(=O)Nc1cc2c(cc1Br)-c1ccccc1C2=O` belongs -5.92% [at 11.4 µM]; to `CC(C)CO/N=C1/C[C@@H](O)[C@@H](O)[C@@H]2[C@@H]3C(=O)N(C[C@@H]4CCCO4)C(=O)[C@H]3CC[C@@H]12`, 18.7% [at 11.4 µM]; to `N#Cc1cccc(-c2nc(N3CCNCC3)c3ccccc3n2)c1`, 11.8% [at 2.29 µM].
`N#Cc1c2n(c3c(=S)nc[nH]c13)CCCCC2`: the concentration at half-maximal activity (AC50) is 17.8 µM (active).
For the molecule `CCOc1cc(CNCCO)c(Cl)cc1OCC(=O)NCCc1ccccc1`, the “activity, negative = inhibition” value was -27.7%.
As for `COc1cc(NC(=O)c2ccccc2)c(OC)cc1NC(=O)CN1CCN(c2ccccn2)CC1`, the half-maximal activity concentration (AC50) is 3.16 µM (active).
On to `CCOC(=O)Nc1ccc2c(c1)N(C(=O)CCN1CCN(C)CC1)c1ccccc1S2`, for which the “activity, negative = inhibition” value is 2.16%.
Regarding `COC(=O)C1=C(C)NC(C)=C(C(=O)OCCSc2ccccc2)[C@@H]1C`, the concentration at half-maximal activity (AC50) is 3.16 µM (active).
Regarding `Cc1ccc(-n2cnc(=O)c3cccnc32)cc1`, the “activity, negative = inhibition” value was -11.7%.
With `Fc1ccc(Cn2c(SCc3ccc(F)c(F)c3)nnc2C(F)(F)F)cc1`, the concentration at half-maximal activity (AC50) was 15.8 µM (active).
On the same count and under the same terms, to `NC(=O)c1ccc(C2SCC(=O)N2Cc2ccccc2)cc1` (configuration not stated) belongs 12.6 µM (active).
For the molecule `CC(=O)Nc1ccc([N+](=O)[O-])cn1`, the “activity, negative = inhibition” value is 9.45%.
Take `O=[N+]([O-])c1ccc(N2CCN(CCOc3nonc3-c3ccccc3)CC2)c(Cl)c1`: the concentration at half-maximal activity (AC50) was 22.4 µM (active).
For `c1ccc(CSc2nnc3c4ccccc4c4ccccc4c3n2)cc1`, the activity, negative = inhibition is -1.66% [at 11.4 µM].
With `COc1ccc(C(=O)N2CCC[C@@]3(CCN(C(=O)Nc4ccccc4)C3)C2)cc1`, the “activity, negative = inhibition” value was -9.88%.
Take `N[C@H](C(=O)N[C@@H]1C(=O)N2C(C(=O)O)=C(Cl)CS[C@@H]12)c1ccccc1`: the activity, negative = inhibition was -11.3% [at 25.6 µM].
On the same count and under the same terms, to `CC(C)(N=NC(C)(C)C(=N)N)C(=N)N` belongs 0.959% [at 11.4 µM]; to `CCOCC(=O)Nc1cc(C(=O)Nc2cccc(C)c2C)ccc1Cl`, 9.34%.
Consider `CC1(C)Cc2ccccc2C(N/N=C/c2cccc(F)c2)=N1`, for which the concentration at half-maximal activity (AC50) was 14.1 µM (active).
Turning to `CS(=O)(=O)Nc1cccc(-c2cncnc2Nc2ccc(F)cc2)c1`, the activity, negative = inhibition is -8.15% [at 2.29 µM].
On the same count and under the same terms, next, `O=c1[nH][nH]c(C(F)(F)F)c1C=Nc1ccccc1`: -29.1%.
Regarding `CC1=CC(C)(C)Nc2ccc(CSc3ccccc3)cc21`, the AC50 is 0.2 µM (active).
With `CS(=O)(=O)N1CCC2(CCN(c3ccncc3)CC2)CC1`, the “activity, negative = inhibition” value was -22.8%.
As to `O=C(O)[C@@H]1[C@@H](C(=O)Nc2ccccc2)[C@@H]2C=C[C@@H]1O2`, the activity, negative = inhibition is 12.3% [at 11.4 µM].
Still for that read-out and setting: next, `Cn1cnc2c(NCc3ccccc3)nc(NCCO)nc21`: 22.9%.
Take `C[n+]1ccc(/C=C/c2ccc(Br)cc2)cc1`: the “activity, negative = inhibition” value was -1.18%.
On the same count and under the same terms, to `Cc1cc2ncn(/N=C/c3ccc([N+](=O)[O-])o3)c2cc1C` belongs -25.5%.
Take `COCCn1c(=O)c(-c2cccs2)nc2cnc(Oc3ccccc3)nc21`: the half-maximal activity concentration (AC50) was 3.98 µM (active).
As to `Cc1ccccc1Cn1cc(NC(=O)CSc2nc3c(c(C(F)(F)F)n2)CCc2ccccc2-3)cn1`, the concentration at half-maximal activity (AC50) was 1.78 µM (active).
On to `CC1Cc2ccccc2N1C(=O)CSCC(=O)O` (configuration not stated), for which the AC50 entry was “inactive”.
On the same count and under the same terms, next, `CC(C)(C)C(=O)Nc1ccnc(-c2cccnc2)n1`: 3.16 µM (active).
For the molecule `Cc1nc2nc[nH]n2c(=O)c1NC(=O)CC12CC3CC(CC(C3)C1)C2`, the “activity, negative = inhibition” value was -28.9%.
Consider `Cc1noc(C)c1C(=O)N1CCC2(CCCN(Cc3ccccc3)C2)CC1`, for which the “activity, negative = inhibition” value is 10.1%.
Turning to `Cc1ccc(OCC(=O)NNC(=O)CCC(=O)NCc2ccccc2)cc1`, the “activity, negative = inhibition” value was -12%.
On to `CC1CC(C)CN(C(=O)CSc2nnc(CSc3ncccn3)n2C)C1` (configuration not stated), for which the “activity, negative = inhibition” value was -14.4%.
As to `CCc1ccc(-c2csc(NC(=O)C3CCCO3)c2C(=O)OC(C)C)cc1` (configuration not stated), the AC50 is 4.47 µM (active).
For `CC(CCc1ccccc1)NS(=O)(=O)c1ccccc1` (configuration not stated), the AC50 is 3.98 µM (active).
As for `C[N+](C)(C)CCCCCC[N+](C)(C)C`, the “activity, negative = inhibition” value was 10.1%.
On to `Oc1ccc([C@@H]2CNCc3sccc32)cc1O`, for which the “activity, negative = inhibition” value was -16.1%.
Same read-out and setting: to `COc1ccc(C/C(N)=N/OC(=O)Cc2ccccc2)cc1OC` belongs 5.49%.
Take `COc1ccc(Nc2ncc(C(=O)N3CCN(c4ccc(F)cc4)CC3)c3ccccc23)cc1`: the AC50 was 2.24 µM (active).
As for `Nc1nc(Sc2ccc([N+](=O)[O-])c3nonc23)c2[nH]cnc2n1`, the AC50 is 3.16 µM (active).
Turning to `COc1ccc2c(c1)N(CC[C@H]1CCCCN1C)c1ccccc1S2`, the activity, negative = inhibition was -3.81% [at 11.4 µM].
On the same count and under the same terms, next, `C=CCn1c(NCc2ccccc2)nc2ccccc21`: 21.7%; `C[C@@H]1NC(=O)C/C=C\[C@@H](C)[C@@H]2C=C[C@H](O)[C@@H](COC(=O)[C@H](C)NC(=O)C/C=C\[C@@H](C)[C@@H]3C=C[C@H](O)[C@@H](COC1=O)O3)O2`: 5.32% [at 11.4 µM].
For `O=C(CSc1nc2ccccc2s1)Nc1nccs1`, the “activity, negative = inhibition” value is -21%.
Take `CCCCC(=O)Nc1nnc(SCC(=O)NC2CCCC2)s1`: the “activity, negative = inhibition” value was -4.72%.
As for `COc1ccccc1CNc1ccnc(-c2ccc3c(c2)OCO3)n1`, the activity, negative = inhibition was -27.5% [at 2.29 µM].
On the same count and under the same terms, to `Cc1ccccc1-c1ccc2ncnc(NC3CC3)c2c1` belongs 19.9% [at 2.29 µM].
As for `FC(F)(F)c1nc(-c2ccncc2)ncc1-c1nnnn1-c1ccccc1`, the concentration at half-maximal activity (AC50) is 2.82 µM (active).
Turning to `COc1ccc(-c2cc(C(=O)NCc3cccnc3)no2)cc1OC`, the “activity, negative = inhibition” value was 23.4%.
As to `COc1ccc(OC)c(NC(=O)[C@H]2CC=CC[C@H]2C(=O)O)c1`, the AC50 result is “inactive”.
For `O=C(O)CC/C=C\C[C@@H]1CO[C@H](c2ccccc2Cl)O[C@@H]1c1ccccc1O`, the “activity, negative = inhibition” value is -16.7%.
Turning to `Cn1c(=O)c2c(ncn2CC(COCc2ccccc2Cl)OCc2ccccc2Cl)n(C)c1=O` (configuration not stated), the AC50 was 15.8 µM (active).
As to `Cc1ccc(S(=O)(=O)N2CCN(Cc3ccccc3C(F)(F)F)CC2)cc1`, the AC50 is 39.8 µM (active).
As for `C=CCNC(=O)c1cccn1-c1ccsc1C(=O)OC`, the “activity, negative = inhibition” value was 22.5%.
In the case of `Cc1c(-c2ccc(F)cc2)nc(N)c(C#N)c1-c1cccs1`, the concentration at half-maximal activity (AC50) was 1.58 µM (active).
On to `Nc1nc2n[nH]nc2c(=O)[nH]1`, for which the activity, negative = inhibition was -12.4% [at 25.6 µM].
On to `CCCCc1c(O)nc(SCCN(C)C)n(-c2ccccc2)c1=O`, for which the “activity, negative = inhibition” value was -4.69%.
Still for that read-out and setting: to `CC(C)NC[C@@H](O)COc1ccccc1-n1cccc1` belongs 6.41%; to `COc1ccc(Oc2ncc3nc(C)c(=O)n(C)c3n2)cc1`, 7.96%.
As for `CCCNC(=O)Cn1cnc2sc(C(=O)Nc3ccc4c(c3)OCO4)c(C)c2c1=O`, the AC50 was 1.12 µM (active).
Turning to `CC(C)CN1CC2(CCN(C(=O)c3cccc(F)c3)CC2)C1`, the “activity, negative = inhibition” value was 14.7%.
For `CCOC(=O)CCCc1c[nH]c2ccccc12`, the AC50 is 7.94 µM (active).
Take `CC(=O)N1CCC2(CC1)CN(c1ccccc1)C2`: the “activity, negative = inhibition” value was -15%.
As for `CCSc1nc2c(c(=O)[nH]1)C(c1ccccn1)C1=C(CC(C)(C)CC1=O)N2` (configuration not stated), the “activity, negative = inhibition” value is -6.53%.
On the same count and under the same terms, to `COC(=O)Cn1c(=N)n(CCN2CCCCC2)c2ccccc21` belongs -24.1%.
Turning to `O=C(Cc1ccccc1)N/N=C/c1cc(Br)c(Br)o1`, the concentration at half-maximal activity (AC50) was 14.1 µM (active).
Take `COC(=O)[C@@H]1[C@@H]2C[C@H]3c4[nH]c5cc(OC)ccc5c4CCN3C[C@@H]2C[C@H](OC(=O)c2cc(OC)c(OC)c(OC)c2)[C@H]1OC`: the activity, negative = inhibition is -7.98% [at 25.6 µM].
Take `Nc1cc(-c2nn[nH]n2)ccc1F`: the half-maximal activity concentration (AC50) was 12.6 µM (active).
Regarding `CS(=O)(=O)c1ccccc1COC(=O)Nc1ccc(Cl)cc1`, the “activity, negative = inhibition” value was -21.7%.
Still for that read-out and setting: to `Cc1noc(C)c1C(=O)N1CCC2(CCN(C(=O)NC(C)C)CC2)CC1` belongs -18.1%.
`CCC/C=C(\CCC)C(NS(=O)(=O)c1ccc(C(F)(F)F)cc1)c1ccc(-c2ccccc2)cc1` (configuration not stated): the “activity, negative = inhibition” value was -29.2%.
For `COc1ccc(CNC(=O)C2CSC(=O)C2)cc1` (configuration not stated), the “activity, negative = inhibition” value was -18.7%.
On the same count and under the same terms, to `CC(=O)c1[nH]c(C)c(C(C)=O)c1C` belongs -32.9%; to `Cc1ccccc1OC/C(O)=C(\C#N)c1nc2ccccc2[nH]1`, -1.16%; to `Nc1nc(-c2ccc3ccccc3c2)cc(-c2cc(-c3ccc4ccccc4c3)nc(N)n2)n1`, 8.18% [at 11.4 µM].
Turning to `O=C(Nc1ccc2c(c1)OCCO2)c1cccc2nc3ccccc3nc12`, the AC50 is 12.6 µM (active).
